# Compounds with a hit are over-represented: about 3.7% of the library has one in this group of screens.
# PfHsp90 set2 = reduces growth (ATP signal) of yeast expressing P. falciparum Hsp90. hit rate 0.32% among 310,000. inhibition, % at 9.4 µM. S. cerevisiae expressing PfHsp90, BacTiter-Glo ATP, 48 h; yeast lacking PDR1 and PDR3 efflux regulators. AID 504621;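 active = every replicate shows inhibition above about 80%, whatever the replicate mean, limit read from the data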
# V-ATPase pHluor = yeast V-ATPase proton transport regulation by pHLuorin. S. cerevisiae, pHLuorin cytosolic pH fluorescence. response, % at 10 µM. hit rate 0.37% among 350,000. AID 504577; in the data active = response mostly above about 7.3%, no sharp cut-off; inactive = mostly below about 5.4%; also: actives read high
# TIM10 inh = growth inhibitors of TIM10 yeast strain; S. cerevisiae TIM10 strain growth, BacTiter-Glo luminescence, 24 h; inhibition, % at 10 µM; hit rate 1.4% among 330,000;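 active = inhibition of 40% or more at the single tested concentration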;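 also: wild-type TIM10 isogenic control strain grown at permissive 25 °C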
# tim23-1 inh = tim23-1 yeast growth inhibition; hit rate 1.3% among 330,000; S. cerevisiae tim23-1 growth, BacTiter-Glo luminescence, 24 h; inhibition, % at 20 µM;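 active = growth inhibition of the mutant yeast at or above 50%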;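 also: temperature-sensitive mutant grown at 25 °C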
# tim10-1 inh = inhibits growth of tim10-1 mutant yeast. S. cerevisiae tim10-1 ts strain growth, BacTiter-Glo, 24 h. inhibition, % at 20 µM. hit rate 2.2% among 330,000;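 active = inhibition of at least 40%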;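 also: mutant grown at 25 °C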
# tim10-1 conf = tim10-1 yeast growth inhibition, confirmed. hit rate 56% among 7,400. shares compounds with tim10-1 inh. inhibition, % at 20 µM. S. cerevisiae tim10-1 ts strain growth, BacTiter-Glo, 24 h;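 active = inhibition of yeast growth at or above a set limit in either of two repeat tests at 20 µM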;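 also: tim10-1 mutant grown at permissive 25 °C to find synthetic lethal compounds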
# Hits are given with their value; 0 = inactive; - = not tested or not shown.
SMILES,PfHsp90 set2,V-ATPase pHluor,TIM10 inh,tim23-1 inh,tim10-1 inh,tim10-1 conf
N#Cc1ccc(/C=C/C(=O)c2ccccc2)cc1,0,0,0,0,48,43
COc1ccc(-c2nc3n(c(=O)c2C#N)CCS3)cc1,0,0,0,0,44.9,0
Cc1occc1C(=O)Nc1sc2c(c1C(N)=O)CCCCC2,0,0,0,0,48.5,0
O=C(N(c1ccccn1)c1ccccn1)C12CC3CC(CC(C3)C1)C2,0,0,0,0,42,0
CCOc1ccc(-c2nc(CSCC(=O)NC3CCCc4ccccc43)c(C)o2)cc1 (stereo unspecified),-,0,0,0,40,0
O=C(CSc1nc2sc3c(c2c(=O)n1-c1ccccc1)CCCC3)N/N=C/c1ccccc1C(=O)O,0,0,0,0,0,-
COc1ccc(/C=C/C(=O)c2cccc(-n3cnnn3)c2)cc1O,0,0,0,0,0,-
O=C(CCl)Nc1cccc(Oc2cnccn2)c1,0,0,0,0,0,-
CC(=O)c1ccc2c(c1)Cc1cc(C(C)=O)ccc1-2,0,0,0,0,0,-
Cc1cc(Br)ccc1NC(=O)c1ccco1,0,0,0,0,0,-
CCOc1ccc(N=c2cc(-c3ccc(OC)cc3)oc3ccccc23)cc1,0,0,0,0,0,-
CC1CCN(C(=O)c2ccc3c(c2NCCO)C(=O)c2ccccc2C3=O)CC1,-,0,0,0,42,0
CCc1cc(C(=O)N/N=C/c2ccc(OC)cc2)c2ccccc2n1,0,0,0,0,0,-
Cc1cn(CC(=O)NCCCN2CCCC2=O)c(=O)[nH]c1=O,0,0,-,-,-,-
Cc1ccc(S(=O)(=O)N2CCCCC2CCNC(=O)C(=O)NCc2ccco2)cc1 (stereo unspecified),0,0,0,0,42.3,0
C=CCc1cccc(/C=N/NC(=O)c2ccc3nc[nH]c3c2)c1O,0,0,0,0,44.0,0
CCOC(=O)N1CCC(N2CCCC(CO)(Cc3cccc(Cl)c3)C2)CC1 (stereo unspecified),0,0,0,0,0,-
COc1ccc(NC(=O)c2nc[nH]c2C(=O)N(C)CCO)cc1,-,0,-,-,-,-
O=C(CN1CCc2ccccc2C1)Nc1ccccc1Cl,0,0,0,0,0,-
CCCN(CC(=O)Nc1ccccc1OC)C(=O)Cn1c(=O)oc2ccccc21,0,0,-,-,-,-
O=C(c1ccc2c(c1)OCO2)N(c1ccc(Br)cc1)C1C=CS(=O)(=O)C1 (stereo unspecified),0,0,0,0,0,-
CCOC(=O)c1sc(NC(=O)C2CC(=O)N(c3ccccc3OC)C2)nc1C (stereo unspecified),0,0,0,0,0,-
Cc1ccc(CN(Cc2ccco2)C(=S)Nc2ccccc2C)cc1,0,0,0,0,42,0
CCOC(=O)/C(C#N)=C\c1cn(C)c2ccccc12,0,0,0,0,41,0
O=S(=O)(Nc1ccccc1)c1ccc(-c2cnc(C3CC3)o2)cc1,0,0,0,0,46,0
SMILES,PfHsp90 set2,V-ATPase pHluor,TIM10 inh,tim23-1 inh,tim10-1 inh,tim10-1 conf
OCC1CCCN(c2nc(CN3CCCCC3)nc3scc(-c4ccccc4)c23)C1 (stereo unspecified),0,0,0,0,40,0
CC1(C)CC(Cc2ccc(Cl)nc2)N(C(=O)OC(C)(C)C)C1 (stereo unspecified),-,0,-,-,-,-
O=C(O)C1CC(c2ccccc2)=Nc2ccccc2S1 (stereo unspecified),0,0,0,0,0,-
COc1cccc(CN(C)C(=O)c2cc(S(=O)(=O)NC3CCCCC3)ccc2C)c1OC,0,0,0,0,0,-
Cc1cc(C)n(CCc2nc(-c3cc4ccccc4o3)cs2)n1,0,0,0,0,42.7,0
Nc1ccn([C@@H]2O[C@H](CNCc3cccc(OC4CCCC4)c3)[C@@H](O)[C@H]2O)c(=O)n1,-,0,-,-,-,-
O=C1CC(Sc2cccs2)C(=O)N1c1ccccc1 (stereo unspecified),0,0,0,0,42.2,40.2
NC(=O)c1ccc(Oc2ccc(C(N)=O)cc2)cc1,0,0,0,0,0,-
CCOc1ccc2c(c1)-c1c(ssc1=S)C(C)(C)N2C(=O)CSC1=NCCS1,0,0,0,0,0,-
CCC(C)c1ccc(C(C)NC(=S)NCc2ccc(F)cc2)cc1 (stereo unspecified),0,0,0,0,44,0
CCN(c1ccccc1)S(=O)(=O)c1cccc(C(=O)NCCOc2ccccc2OC)c1,-,0,0,0,0,-
C=CCC1Cc2c(cccc2[N+](=O)[O-])C(CC=C)N1 (stereo unspecified),0,0,0,0,48.8,0
CCc1nc2ccc(C(=O)NCc3ccc(C)o3)cc2nc1CC,0,0,0,0,48.6,0
COc1ccccc1CCC(=O)Nc1ccc2c(c1)CN(Cc1ccc(C)o1)CC2,0,0,0,0,0,-
COc1ccc(OC)c(NC(=O)c2cccc3c2C(=O)N(C2CCCCC2)C3)c1,0,0,0,0,54,0
C=C1CCN([C@H](C(=O)OCc2cccc(C)c2)C(C)C)S(=O)(=O)c2ccccc21,0,0,0,0,44,0
Cc1ccc(C)c2c1[nH]c1ccccc12,0,0,0,0,41,38
CCCNC(=S)Nc1ccc(Nc2ccccc2)cc1,0,0,0,0,42,0
CC1(C)N=C(N)N=C(N)N1c1ccc(Oc2ccc(Cl)cc2)c(Cl)c1,0,0,0,0,0,-
CC(C)=C1C2CCC1C(C(=O)NCCc1ccccc1)C2C(=O)O (stereo unspecified),0,0,0,0,44,0
CC(NC(=O)CNC(=O)c1cccs1)c1cccc(C(F)(F)F)c1 (stereo unspecified),0,0,0,0,0,-
COc1cc(OC)cc(C(=O)NCCOC23CC4CC(CC(C4)C2)C3)c1,0,0,0,0,45.5,0
O=C(C1CCCN(S(=O)(=O)c2cccc3nsnc23)C1)N1CCc2ccccc21 (stereo unspecified),0,0,0,0,41,37
COc1cc2c(cc1OC)C(C(=O)NC(C)c1ccccc1)CC(=O)N2 (stereo unspecified),0,0,0,0,0,-
CN(C)S(=O)(=O)N1CCC(Oc2ccc(C(=O)NC3Cc4ccccc4C3)cc2)CC1,0,0,0,0,44,0
COc1ccc(CN(C)C(=O)c2ccc(NC(=O)CC3SC(N4CCCCC4)=NC3=O)cc2)c(OC)c1 (stereo unspecified),0,0,-,-,-,-
Cc1cc(S(=O)(=O)N2CCOCC2)ccc1OCC(=O)Nc1ccc(Br)cc1F,0,0,0,0,0,-
COc1ccc(-n2c(Cc3cccn3C)nnc2SCC(=O)Nc2ccc(Cl)cc2)cc1,0,0,0,0,41.8,0
COc1ccc(N2C(=O)[C@H]3CCC=C[C@H]3[C@@H]2c2ccccc2Br)cc1,0,0,0,0,0,-
COc1ccc(N2CCN(C(=O)c3ccc(NC(=O)C4=CSCCO4)cc3)CC2)cc1,0,0,0,0,43,29

# Screens (PubChem BioAssay)
